Compound activity deposited in PubChem by Sanford-Burnham Center for Chemical Genomics.
Compounds with a hit are over-represented: about 3.1% of the library has one in this group of screens.
KKLEB cytotox – cytotoxicity in KKLEB CF airway cells, primary screen, cytotoxicity control for CF NF-kB inhibitor project, cell-based, uHTS, fluorescence assay plates | KKLEB CF airway cells viability, ATPlite luminescence, overnight; active compounds read low; cells stimulated with P. aeruginosa culture filtrate | activity change (cytotoxicity), % at 5 µM | actives 0.36% (n = 360,000);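 active = corrected activity change at or below -50% at 5 µM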
CF NFkB block – inhibitors of PAF-induced NF-kB signaling, primary screen, cell-based, GFP fluorescence, uHTS; AID 588850, 2011; inhibition, % at 5 µM; actives 0.86% (n = 360,000); KKLEB NF-kB-GFP reporter, GFP fluorescence overnight;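 active = at least 50% inhibition at 5 µM, scaled per plate between neutral and stimulator controls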;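 note: PAF is a Pseudomonas aeruginosa culture filtrate used as stimulus; plate controls were PAF-stimulated DMSO wells for no effect and unstimulated DMSO wells for full effect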
C8 TRAIL sens – viability loss with TRAIL in NB7+C8 cells, primary screen, TRAIL sensitizer project, cell-based, ATPlite luminescence | inhibition (viability loss, TRAIL sensitization), % at 10 µM | actives 1% (n = 360,000);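 active = compounds causing at least 50% loss of cell viability in the single-dose screen, relative to plate controls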
HIF-2a block – HIF-2a reporter inhibitors, primary screen, luminescence, 786-0 RCC cells | 786-0 RCC cells HIF-2a reporter, luciferase luminescence, overnight | inhibition, % at 18.8 µM | actives 0.72% (n = 360,000) | AID 624352, 2012;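 active = inhibition of the luminescence signal of 40% or more relative to plate controls, in a single-dose primary screen at 18.75 µM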
PPC-1+TRAIL kill – compounds killing PPC-1 cancer cells with TRAIL present, primary screen, TRAIL potentiator project, ATPLite luminescence, uHTS; cell killing (% activity), % at 4 µM or 5 µM; PPC-1 cells + TRAIL, ATPLite viability luminescence; actives 0.41% (n = 220,000); AID 1443, 2008;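 active = cell killing above 50% in the first pass at 4 µM, then a duplicate retest at 5 µM averaging 50% or more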;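 note: plate controls were cells with TRAIL plus DMSO for no effect and medium-only wells lacking cells for full effect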
Peg3 promoter – Peg3 promoter-driven luciferase inhibitors, primary screen, cell-based, HeLa, luciferase luminescence; HeLa PEG-Prom luciferase reporter, overnight; inhibition, % at 20 µM; actives 1.7% (n = 360,000); AID 588405, 2011;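 active = inhibition of at least 50% at 20 µM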
An asterisk follows results filed as active.

How did C=C1C(=O)O[C@H]2[C@H]1[C@H](OC(=O)/C(C)=C\C)C[C@]1(CO1)[C@@H]1[C@H](OC(C)=O)C=C(C)[C@]21O do in these assays?
KKLEB cytotox: 15; CF NFkB block: -2; C8 TRAIL sens: 18; HIF-2a block: 4; Peg3 promoter: 14

How did Fc1ccc(-[n+]2nc(Nc3ccccc3)sc2-c2c(Cl)cccc2Cl)cc1 do in these assays?
KKLEB cytotox: -2; CF NFkB block: 32; C8 TRAIL sens: 30; HIF-2a block: -3; Peg3 promoter: 59*

What do the screens show for `CC1CN(Cc2ccccc2)c2ccccc2NC1=S` (stereo not drawn)?
KKLEB cytotox: -4; CF NFkB block: -3; C8 TRAIL sens: 1; HIF-2a block: 7; PPC-1+TRAIL kill: 52*; Peg3 promoter: 7

Results for CO[C@H]1/C=C/O[C@@]2(C)Oc3c(C)c(O)c4c(O)c(c(C=NN5CCN(C)CC5)c(O)c4c3C2=O)NC(=O)/C(C)=C\C=C\[C@H](C)[C@H](O)[C@@H](C)[C@@H](O)[C@@H](C)[C@H](OC(C)=O)[C@@H]1C ?
KKLEB cytotox: -7; CF NFkB block: 55*; C8 TRAIL sens: 4; HIF-2a block: 25; Peg3 promoter: -11

How did N/C(=N\OC(=O)c1cccc(F)c1)c1ccccn1 do in these assays?
KKLEB cytotox: -6; CF NFkB block: -18; C8 TRAIL sens: 56*; HIF-2a block: 5; Peg3 promoter: -14

What do the screens show for `CCOC(=O)N1CCN(C(=O)CSCC(=O)Nc2nc(-c3ccc(-c4ccccc4)cc3)cs2)CC1`?
KKLEB cytotox: 4; CF NFkB block: -34; C8 TRAIL sens: 62*; HIF-2a block: -206; PPC-1+TRAIL kill: 24; Peg3 promoter: -129

How did Cc1ccc(C)c(OCC(O)CN2CCN(CCN3C(=O)c4cccc5cccc(c45)C3=O)CC2)c1 (stereo not drawn) do in these assays?
KKLEB cytotox: -23; CF NFkB block: -29; C8 TRAIL sens: -7; HIF-2a block: -9; PPC-1+TRAIL kill: 20; Peg3 promoter: 89*

How did O=C1C2C3C=CC(CC3)C2C(=O)N1c1ccccc1 (stereo not drawn) do in these assays?
KKLEB cytotox: 2; CF NFkB block: 5; C8 TRAIL sens: 2; HIF-2a block: 15; Peg3 promoter: 8

How did Clc1ccc2nc(-c3ccccc3)cn2c1 do in these assays?
KKLEB cytotox: -12; CF NFkB block: -18; C8 TRAIL sens: 63*; HIF-2a block: -47; Peg3 promoter: -113

What do the screens show for `CCCCCC(=O)N1C[C@H](O)[C@@H](n2cc(COC(=O)c3ccccc3)nn2)C[C@@H]1c1ccc(Cl)cc1`?
KKLEB cytotox: -2; CF NFkB block: -3; C8 TRAIL sens: 24; HIF-2a block: -5; Peg3 promoter: 10

What do the screens show for `CCO/C(=C/c1sc2ccc(OC)cc2[n+]1CCCS(=O)(=O)[O-])CC`?
KKLEB cytotox: -13; CF NFkB block: -13; C8 TRAIL sens: -3; HIF-2a block: 1; PPC-1+TRAIL kill: 2; Peg3 promoter: 4

How did Cc1ccc(Cl)cc1N1CCN(C(=O)C2CCN(S(=O)(=O)c3c(C)nn(C)c3C)CC2)CC1 do in these assays?
KKLEB cytotox: -13; CF NFkB block: 12; C8 TRAIL sens: 9; HIF-2a block: 9; PPC-1+TRAIL kill: 20; Peg3 promoter: 51*

What do the screens show for `CCN(CC)C(=O)c1ccc2nc3ccccc3nc2c1`?
KKLEB cytotox: 9; CF NFkB block: -10; C8 TRAIL sens: 20; HIF-2a block: -76; PPC-1+TRAIL kill: 33; Peg3 promoter: -71

Results for CNc1nc(-c2ccc3c(c2)CCN3C(=O)CC(C)(C)C)c(C)s1 ?
KKLEB cytotox: 2; CF NFkB block: 0; C8 TRAIL sens: 3; HIF-2a block: -111; PPC-1+TRAIL kill: 15; Peg3 promoter: -59

Results for C/C(=N\OC(=O)c1ccc(Cl)cc1)c1nccs1 ?
KKLEB cytotox: 4; CF NFkB block: -2; C8 TRAIL sens: -12; HIF-2a block: 1; PPC-1+TRAIL kill: -9; Peg3 promoter: 14

How did COc1ccc2c(c1)CC=C1C2CCC2(C)C(=O)C(=NO)CC12 (stereo not drawn) do in these assays?
KKLEB cytotox: -24; CF NFkB block: 54*; C8 TRAIL sens: 11; HIF-2a block: -80; Peg3 promoter: -27

How did CCCCC1C(=O)CC[C@H]2[C@@H]1CC(=O)[C@@H]2C/C=C\CCCC(=O)O (stereo partly drawn) do in these assays?
KKLEB cytotox: -100*; CF NFkB block: 20; C8 TRAIL sens: -6; HIF-2a block: 4; PPC-1+TRAIL kill: 3; Peg3 promoter: -10

How did O=C(N/N=C/c1cccc(NC(=O)c2ccc(Cl)cc2)c1)c1ccc(O)cc1 do in these assays?
KKLEB cytotox: 5; CF NFkB block: 8; C8 TRAIL sens: 61*; HIF-2a block: -105; PPC-1+TRAIL kill: 30; Peg3 promoter: -148

Results for COc1cccc(CNc2nc(NCc3ccccc3)nc3ccsc23)c1 ?
KKLEB cytotox: -9; CF NFkB block: 20; C8 TRAIL sens: 16; HIF-2a block: 6; Peg3 promoter: 64*

How did O=C(c1ccco1)N(Cc1cc2ccccc2[nH]c1=O)C1CCCCC1 do in these assays?
KKLEB cytotox: -27; CF NFkB block: 5; C8 TRAIL sens: -9; HIF-2a block: 11; PPC-1+TRAIL kill: 20; Peg3 promoter: -3

Results for Cc1ccc(N=C2NC(=O)/C(=C/c3cccs3)S2)cc1C ?
KKLEB cytotox: -19; CF NFkB block: 52*; C8 TRAIL sens: 15; HIF-2a block: -108; PPC-1+TRAIL kill: 9; Peg3 promoter: -69

How did COc1ccccc1-c1cc(C(=O)NC2CCN(C)CC2)c2ccc(Cl)c(C)c2n1 do in these assays?
KKLEB cytotox: -32; CF NFkB block: 13; C8 TRAIL sens: 70*; HIF-2a block: 7; Peg3 promoter: 105*

Results for Cc1ccc(S(=O)(=O)N2CCC(=O)N([C@H](COC(=O)Nc3ccccc3)Cc3ccccc3)CC2)cc1 ?
C8 TRAIL sens: 38; HIF-2a block: -3

What do the screens show for `CCOc1cc(/C=C2\C(=O)N(Cc3ccc(C)cc3)C(C)=C2C(=O)OC)ccc1O`?
KKLEB cytotox: 4; CF NFkB block: -11; C8 TRAIL sens: -1; HIF-2a block: 32; PPC-1+TRAIL kill: 20; Peg3 promoter: 30

Results for Cc1cc(C)cc(C(=O)OCC(=O)NC(=O)NC2CCCC2)c1 ?
KKLEB cytotox: -1; CF NFkB block: 12; C8 TRAIL sens: -4; HIF-2a block: -6; Peg3 promoter: -9

How did Cc1ccc(S(=O)(=O)NCc2ccccc2)cc1C(=O)NCC(=O)Nc1c(C)cccc1C do in these assays?
KKLEB cytotox: 5; CF NFkB block: -20; C8 TRAIL sens: -21; HIF-2a block: 11; Peg3 promoter: 6

Results for C[C@@H]1CN([C@H](C)CO)C(=O)c2cc(NC(=O)Nc3ccc(C(F)(F)F)cc3)ccc2O[C@H]1CN(C)Cc1ccc(Cl)c(Cl)c1 ?
KKLEB cytotox: 0; CF NFkB block: 0; C8 TRAIL sens: 25; HIF-2a block: -15; Peg3 promoter: 47

How did CCC(=O)NC1=C(Cl)C(=O)C(NC(=O)CC)=C(Cl)C1=O do in these assays?
KKLEB cytotox: -2; CF NFkB block: 37; C8 TRAIL sens: 7; HIF-2a block: 96*; PPC-1+TRAIL kill: 16; Peg3 promoter: 81*
